Reference: PMC7862700, “An all-to-all approach to the identification of sequence-specific readers for epigenetic DNA modifications on cytosine”

Experiments:
Test in all cases: DAPPL (digital affinity profiling via proximity ligation, sequencing); 10 mM Tris-HCl pH 7.5, 50 mM NaCl, 1 mM DTT, 4% glycerol, room temperature, 30 min; GST-TFs on glutathione beads, 16-mer random dsDNA library, 0.1% formaldehyde crosslink after washing; high values mean tight binding
Conditions in all cases: protein: recombinant; tags: N-terminal GST; dsDNA, one strand shown
FLI1 = target: T1, FLI1 (Homo sapiens, UniProt Q01543 1-452)
T1 sequence: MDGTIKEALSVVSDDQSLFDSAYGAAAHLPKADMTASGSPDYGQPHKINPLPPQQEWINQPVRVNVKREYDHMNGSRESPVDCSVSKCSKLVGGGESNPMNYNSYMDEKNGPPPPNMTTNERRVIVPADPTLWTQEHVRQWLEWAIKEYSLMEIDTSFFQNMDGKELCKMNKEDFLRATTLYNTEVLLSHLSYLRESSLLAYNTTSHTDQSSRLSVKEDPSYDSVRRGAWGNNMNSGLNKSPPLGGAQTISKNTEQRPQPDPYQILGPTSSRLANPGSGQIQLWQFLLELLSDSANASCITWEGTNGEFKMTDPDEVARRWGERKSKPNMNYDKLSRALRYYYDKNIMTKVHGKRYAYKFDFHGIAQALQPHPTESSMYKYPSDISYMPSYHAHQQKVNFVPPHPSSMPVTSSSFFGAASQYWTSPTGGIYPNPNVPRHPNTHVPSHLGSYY
Method in brief: (§1)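 GST fusions of human transcription factors were expressed in yeast and captured with glutathione beads. Once given DNA barcodes and pooled alongside a tag-only sample, they were incubated for 30 min at room temperature with 200 nmole of a random double-stranded 16-mer DNA library in Tris/NaCl/DTT/glycerol buffer, then washed, crosslinked (0.1% formaldehyde), proximity-ligated, PCR-amplified and sequenced on an Illumina NextSeq500. The binding signal of each hexamer is its read frequency for a factor divided by its frequency for the tag-only sample.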

ELK1 = target: T2, ELK1 (Homo sapiens, UniProt P19419 1-428)
T2 sequence: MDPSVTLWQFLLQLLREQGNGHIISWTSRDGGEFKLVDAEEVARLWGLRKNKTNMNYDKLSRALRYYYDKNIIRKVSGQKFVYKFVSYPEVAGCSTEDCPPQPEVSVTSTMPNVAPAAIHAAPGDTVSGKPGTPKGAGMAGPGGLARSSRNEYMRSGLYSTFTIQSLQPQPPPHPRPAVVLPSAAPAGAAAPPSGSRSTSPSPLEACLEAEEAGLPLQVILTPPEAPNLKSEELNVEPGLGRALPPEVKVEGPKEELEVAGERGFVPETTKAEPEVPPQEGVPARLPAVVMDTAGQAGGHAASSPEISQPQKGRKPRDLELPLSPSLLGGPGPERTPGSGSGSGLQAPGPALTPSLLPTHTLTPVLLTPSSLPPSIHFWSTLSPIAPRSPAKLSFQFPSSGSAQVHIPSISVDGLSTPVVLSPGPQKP
Method in brief: as §1

GABPA = target: T3, GABPA (Homo sapiens, UniProt Q06546 1-454)
T3 sequence: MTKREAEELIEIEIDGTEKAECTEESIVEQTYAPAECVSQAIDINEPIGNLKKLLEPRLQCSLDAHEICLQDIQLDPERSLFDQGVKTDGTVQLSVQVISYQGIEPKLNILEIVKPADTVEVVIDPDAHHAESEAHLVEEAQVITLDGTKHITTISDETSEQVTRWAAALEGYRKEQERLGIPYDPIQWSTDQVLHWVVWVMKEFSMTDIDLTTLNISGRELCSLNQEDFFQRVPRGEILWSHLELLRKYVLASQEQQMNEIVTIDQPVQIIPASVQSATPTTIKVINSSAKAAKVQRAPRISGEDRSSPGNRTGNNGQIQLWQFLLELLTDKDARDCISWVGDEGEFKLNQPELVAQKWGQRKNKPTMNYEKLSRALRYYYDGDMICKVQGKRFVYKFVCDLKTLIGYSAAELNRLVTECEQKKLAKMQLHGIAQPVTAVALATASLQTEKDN
Method in brief: as §1

ERG = target: T4, ERG (Homo sapiens, UniProt P11308 1-479)
T4 sequence: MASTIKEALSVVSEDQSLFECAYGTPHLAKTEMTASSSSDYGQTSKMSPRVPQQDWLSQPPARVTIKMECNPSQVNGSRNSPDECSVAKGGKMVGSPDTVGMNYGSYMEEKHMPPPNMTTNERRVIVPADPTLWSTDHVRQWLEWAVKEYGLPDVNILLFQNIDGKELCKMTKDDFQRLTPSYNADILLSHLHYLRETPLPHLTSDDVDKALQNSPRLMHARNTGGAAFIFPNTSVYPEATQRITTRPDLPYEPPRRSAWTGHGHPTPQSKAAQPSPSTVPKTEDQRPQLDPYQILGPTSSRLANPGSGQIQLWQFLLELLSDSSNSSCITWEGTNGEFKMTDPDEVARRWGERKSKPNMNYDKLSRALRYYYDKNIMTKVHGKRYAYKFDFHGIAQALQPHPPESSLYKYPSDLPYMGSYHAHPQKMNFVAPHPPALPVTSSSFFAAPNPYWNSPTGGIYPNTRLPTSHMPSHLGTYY
Method in brief: as §1

ELF1 = ELF1 (Homo sapiens, UniProt P32519 1-619)
Method in brief: as §1

EHF = target: T5, EHF (Homo sapiens, UniProt Q9NZC4 1-300)
T5 sequence: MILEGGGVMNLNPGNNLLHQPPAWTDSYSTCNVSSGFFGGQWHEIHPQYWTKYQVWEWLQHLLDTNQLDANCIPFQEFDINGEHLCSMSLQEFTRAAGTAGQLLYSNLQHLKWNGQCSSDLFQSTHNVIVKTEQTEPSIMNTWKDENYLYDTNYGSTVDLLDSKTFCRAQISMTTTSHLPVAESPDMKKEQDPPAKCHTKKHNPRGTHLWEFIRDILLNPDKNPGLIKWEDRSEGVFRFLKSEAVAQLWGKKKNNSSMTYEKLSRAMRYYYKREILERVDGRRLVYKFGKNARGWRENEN
Method in brief: as §1

SPI1 = SPI1 (Homo sapiens, UniProt P17947 1-270)
Method in brief: as §1

SPIB = SPIB (Homo sapiens, UniProt Q01892 1-262)
Method in brief: as §1

ELK3 = target: T6, ELK3 (Homo sapiens, UniProt P41970 1-407)
T6 sequence: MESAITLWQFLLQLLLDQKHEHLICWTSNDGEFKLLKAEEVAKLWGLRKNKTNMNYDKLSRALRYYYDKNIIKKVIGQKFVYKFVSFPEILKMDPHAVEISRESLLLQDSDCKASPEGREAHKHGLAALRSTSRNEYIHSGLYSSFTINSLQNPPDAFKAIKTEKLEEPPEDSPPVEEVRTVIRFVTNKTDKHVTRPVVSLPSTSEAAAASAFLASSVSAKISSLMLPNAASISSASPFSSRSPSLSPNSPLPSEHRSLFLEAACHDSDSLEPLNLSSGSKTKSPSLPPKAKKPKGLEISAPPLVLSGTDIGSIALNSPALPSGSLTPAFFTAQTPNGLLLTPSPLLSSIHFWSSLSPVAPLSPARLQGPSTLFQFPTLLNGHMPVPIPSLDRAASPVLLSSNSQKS
Method in brief: as §1

FEV = target: T7, FEV (Homo sapiens, UniProt Q99581 1-238)
T7 sequence: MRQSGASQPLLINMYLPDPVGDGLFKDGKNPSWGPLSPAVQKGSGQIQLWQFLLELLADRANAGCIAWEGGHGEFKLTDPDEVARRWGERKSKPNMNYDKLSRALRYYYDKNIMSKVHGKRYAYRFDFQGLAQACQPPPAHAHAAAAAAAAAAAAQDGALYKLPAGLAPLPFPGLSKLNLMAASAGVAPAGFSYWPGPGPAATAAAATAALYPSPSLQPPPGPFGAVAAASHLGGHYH
Method in brief: as §1

ETV5 = ETV5 (Homo sapiens, UniProt P41161 1-510)
Method in brief: as §1

SPIC = target: T8, SPIC (Homo sapiens, UniProt Q8N5J4 1-248)
T8 sequence: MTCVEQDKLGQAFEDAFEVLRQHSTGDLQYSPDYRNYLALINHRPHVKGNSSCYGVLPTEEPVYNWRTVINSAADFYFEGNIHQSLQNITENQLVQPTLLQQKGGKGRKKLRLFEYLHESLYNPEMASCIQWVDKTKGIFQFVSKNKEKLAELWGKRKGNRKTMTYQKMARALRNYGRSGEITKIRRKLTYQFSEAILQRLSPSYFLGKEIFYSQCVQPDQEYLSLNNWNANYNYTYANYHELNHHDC
Method in brief: as §1

ELF4 = ELF4 (Homo sapiens, UniProt Q99607 1-663)
Method in brief: as §1

ELK4 = target: T9, ELK4 (Homo sapiens, UniProt P28324-2 1-405)
T9 sequence: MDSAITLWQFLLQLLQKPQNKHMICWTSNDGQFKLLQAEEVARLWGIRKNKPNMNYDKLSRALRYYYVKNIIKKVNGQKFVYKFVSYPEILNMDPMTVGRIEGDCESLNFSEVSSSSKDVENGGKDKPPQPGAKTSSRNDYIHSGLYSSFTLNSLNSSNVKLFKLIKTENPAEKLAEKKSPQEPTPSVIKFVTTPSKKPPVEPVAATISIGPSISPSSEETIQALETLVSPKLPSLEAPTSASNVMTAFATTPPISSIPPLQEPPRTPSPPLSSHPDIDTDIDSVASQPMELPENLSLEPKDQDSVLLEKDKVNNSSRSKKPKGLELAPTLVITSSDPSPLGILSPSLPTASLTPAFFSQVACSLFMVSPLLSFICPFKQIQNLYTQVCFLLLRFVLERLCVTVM
Method in brief: as §1

ETV2 = target: T10, ETV2 (Homo sapiens, UniProt O00321 1-342)
T10 sequence: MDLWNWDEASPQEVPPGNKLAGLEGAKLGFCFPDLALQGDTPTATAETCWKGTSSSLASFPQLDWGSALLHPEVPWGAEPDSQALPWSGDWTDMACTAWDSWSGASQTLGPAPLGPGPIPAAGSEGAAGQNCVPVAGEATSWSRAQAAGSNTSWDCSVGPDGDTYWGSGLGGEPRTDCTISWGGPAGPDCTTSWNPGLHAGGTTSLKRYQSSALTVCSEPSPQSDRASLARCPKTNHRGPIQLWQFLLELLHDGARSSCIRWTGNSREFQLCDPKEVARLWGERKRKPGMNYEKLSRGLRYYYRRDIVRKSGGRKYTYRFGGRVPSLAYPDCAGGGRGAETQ
Method in brief: as §1

ELF3 = target: T11, ELF3 (Homo sapiens, UniProt P78545 1-371)
T11 sequence: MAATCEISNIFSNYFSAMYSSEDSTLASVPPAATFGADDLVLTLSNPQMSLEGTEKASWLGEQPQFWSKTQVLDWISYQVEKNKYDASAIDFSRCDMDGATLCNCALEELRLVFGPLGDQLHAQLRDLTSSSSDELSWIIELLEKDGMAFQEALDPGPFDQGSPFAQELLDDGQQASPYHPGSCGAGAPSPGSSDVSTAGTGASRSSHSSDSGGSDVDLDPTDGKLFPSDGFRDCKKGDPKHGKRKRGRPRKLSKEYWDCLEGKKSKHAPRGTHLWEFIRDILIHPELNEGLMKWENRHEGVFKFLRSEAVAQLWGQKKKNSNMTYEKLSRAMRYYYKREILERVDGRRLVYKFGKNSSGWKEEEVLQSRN
Method in brief: as §1

ETV1 = ETV1 (Homo sapiens, UniProt P50549 1-477)
Method in brief: as §1

Chain of ELF1 (P32519 whole entry): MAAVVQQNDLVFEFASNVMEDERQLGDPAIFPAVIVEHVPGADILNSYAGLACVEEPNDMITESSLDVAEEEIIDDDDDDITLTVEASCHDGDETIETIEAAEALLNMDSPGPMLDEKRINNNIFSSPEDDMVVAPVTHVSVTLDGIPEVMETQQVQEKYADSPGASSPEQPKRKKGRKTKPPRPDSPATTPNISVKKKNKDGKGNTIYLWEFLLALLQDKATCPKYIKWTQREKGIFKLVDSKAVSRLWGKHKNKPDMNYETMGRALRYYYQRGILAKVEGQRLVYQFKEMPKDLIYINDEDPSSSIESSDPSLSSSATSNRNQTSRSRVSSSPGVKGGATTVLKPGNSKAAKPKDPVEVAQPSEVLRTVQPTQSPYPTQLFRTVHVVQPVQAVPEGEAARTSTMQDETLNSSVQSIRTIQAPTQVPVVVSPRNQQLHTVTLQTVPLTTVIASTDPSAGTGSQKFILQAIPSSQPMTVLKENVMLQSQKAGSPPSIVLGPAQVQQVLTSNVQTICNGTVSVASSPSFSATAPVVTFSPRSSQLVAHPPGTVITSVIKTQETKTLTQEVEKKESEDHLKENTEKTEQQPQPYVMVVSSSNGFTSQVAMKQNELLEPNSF
Chain of ETV5 (P41161 whole entry): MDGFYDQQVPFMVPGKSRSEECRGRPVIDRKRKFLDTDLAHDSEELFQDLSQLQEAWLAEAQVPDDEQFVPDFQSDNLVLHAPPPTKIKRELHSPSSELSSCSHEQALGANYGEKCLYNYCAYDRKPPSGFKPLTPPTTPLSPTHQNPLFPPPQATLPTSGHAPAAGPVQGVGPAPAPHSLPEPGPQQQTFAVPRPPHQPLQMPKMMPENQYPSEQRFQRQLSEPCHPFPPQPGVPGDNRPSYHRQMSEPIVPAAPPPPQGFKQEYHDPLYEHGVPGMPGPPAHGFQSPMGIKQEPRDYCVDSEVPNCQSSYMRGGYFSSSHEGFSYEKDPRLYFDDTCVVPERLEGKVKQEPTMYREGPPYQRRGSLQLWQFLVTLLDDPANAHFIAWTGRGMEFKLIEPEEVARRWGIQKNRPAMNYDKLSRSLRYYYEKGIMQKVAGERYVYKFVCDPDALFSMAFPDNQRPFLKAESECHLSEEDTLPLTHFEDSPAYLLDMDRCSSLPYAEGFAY
Chain of SPIB (Q01892 whole entry): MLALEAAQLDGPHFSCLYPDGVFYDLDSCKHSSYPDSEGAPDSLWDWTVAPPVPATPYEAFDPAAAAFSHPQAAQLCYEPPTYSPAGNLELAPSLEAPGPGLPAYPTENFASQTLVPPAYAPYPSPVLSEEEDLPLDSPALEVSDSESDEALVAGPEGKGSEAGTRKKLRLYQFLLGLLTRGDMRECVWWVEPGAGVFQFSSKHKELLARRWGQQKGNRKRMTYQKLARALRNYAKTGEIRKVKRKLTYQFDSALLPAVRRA
Chain of ELF4 (Q99607 whole entry): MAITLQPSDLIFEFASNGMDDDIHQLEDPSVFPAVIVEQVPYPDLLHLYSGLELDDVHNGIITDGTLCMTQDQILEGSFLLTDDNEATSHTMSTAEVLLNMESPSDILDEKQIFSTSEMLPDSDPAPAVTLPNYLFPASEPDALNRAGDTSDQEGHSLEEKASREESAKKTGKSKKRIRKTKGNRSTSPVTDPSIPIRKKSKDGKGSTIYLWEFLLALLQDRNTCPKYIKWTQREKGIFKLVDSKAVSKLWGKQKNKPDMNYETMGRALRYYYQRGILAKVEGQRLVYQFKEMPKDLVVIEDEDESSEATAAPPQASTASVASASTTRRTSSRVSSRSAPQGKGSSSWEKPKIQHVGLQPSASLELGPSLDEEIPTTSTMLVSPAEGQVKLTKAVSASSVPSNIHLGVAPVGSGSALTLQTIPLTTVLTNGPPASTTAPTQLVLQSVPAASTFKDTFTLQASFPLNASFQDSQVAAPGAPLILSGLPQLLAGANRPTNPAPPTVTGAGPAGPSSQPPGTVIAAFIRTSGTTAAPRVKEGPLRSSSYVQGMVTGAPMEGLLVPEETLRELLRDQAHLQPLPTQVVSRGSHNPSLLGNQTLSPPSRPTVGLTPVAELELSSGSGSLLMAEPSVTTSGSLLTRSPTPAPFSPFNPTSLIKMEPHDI
Chain of ETV1 (P50549 whole entry): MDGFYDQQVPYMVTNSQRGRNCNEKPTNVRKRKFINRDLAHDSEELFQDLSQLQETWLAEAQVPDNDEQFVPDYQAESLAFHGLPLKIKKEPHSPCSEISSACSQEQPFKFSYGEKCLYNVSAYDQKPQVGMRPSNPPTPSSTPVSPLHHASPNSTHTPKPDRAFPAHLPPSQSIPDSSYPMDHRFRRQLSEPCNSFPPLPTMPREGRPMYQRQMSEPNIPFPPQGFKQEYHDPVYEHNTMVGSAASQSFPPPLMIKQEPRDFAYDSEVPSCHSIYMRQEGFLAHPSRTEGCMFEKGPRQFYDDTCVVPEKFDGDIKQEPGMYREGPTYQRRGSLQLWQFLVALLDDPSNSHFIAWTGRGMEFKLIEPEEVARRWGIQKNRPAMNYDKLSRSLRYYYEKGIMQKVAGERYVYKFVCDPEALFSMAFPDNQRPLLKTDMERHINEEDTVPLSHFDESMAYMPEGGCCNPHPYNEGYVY

Sequence | binding signal (FLI1) | binding signal (ELK1) | binding signal (GABPA) | binding signal (ERG) | binding signal (ELF1) | binding signal (EHF) | binding signal (SPI1) | binding signal (SPIB) | binding signal (ELK3) | binding signal (FEV) | binding signal (ETV5) | binding signal (SPIC) | binding signal (ELF4) | binding signal (ELK4) | binding signal (ETV2) | binding signal (ELF3) | binding signal (ETV1)
TGCACA | 1.18 fold enrichment (6-mer frequency, TF over GST control) | 1.18 fold enrichment (6-mer frequency, TF over GST control) | 1.03 fold enrichment (6-mer frequency, TF over GST control) | 1.09 fold enrichment (6-mer frequency, TF over GST control) | 1.1 fold enrichment (6-mer frequency, TF over GST control) | 1.02 fold enrichment (6-mer frequency, TF over GST control) | 1.05 fold enrichment (6-mer frequency, TF over GST control) | 1.13 fold enrichment (6-mer frequency, TF over GST control) | 1.2 fold enrichment (6-mer frequency, TF over GST control) | 1.14 fold enrichment (6-mer frequency, TF over GST control) | 1.13 fold enrichment (6-mer frequency, TF over GST control) | 1.15 fold enrichment (6-mer frequency, TF over GST control) | 1.12 fold enrichment (6-mer frequency, TF over GST control) | 1.11 fold enrichment (6-mer frequency, TF over GST control) | 1.15 fold enrichment (6-mer frequency, TF over GST control) | 1.26 fold enrichment (6-mer frequency, TF over GST control) | 1.09 fold enrichment (6-mer frequency, TF over GST control)
GCACGC | 1.03 fold enrichment (6-mer frequency, TF over GST control) | 1.09 fold enrichment (6-mer frequency, TF over GST control) | 1.14 fold enrichment (6-mer frequency, TF over GST control) | 1.03 fold enrichment (6-mer frequency, TF over GST control) | 1.15 fold enrichment (6-mer frequency, TF over GST control) | 1.15 fold enrichment (6-mer frequency, TF over GST control) | 1.12 fold enrichment (6-mer frequency, TF over GST control) | 1.19 fold enrichment (6-mer frequency, TF over GST control) | 1.09 fold enrichment (6-mer frequency, TF over GST control) | 1.08 fold enrichment (6-mer frequency, TF over GST control) | 1.04 fold enrichment (6-mer frequency, TF over GST control) | 1.06 fold enrichment (6-mer frequency, TF over GST control) | 1.11 fold enrichment (6-mer frequency, TF over GST control) | 1.05 fold enrichment (6-mer frequency, TF over GST control) | 1.18 fold enrichment (6-mer frequency, TF over GST control) | 1.13 fold enrichment (6-mer frequency, TF over GST control) | 1.16 fold enrichment (6-mer frequency, TF over GST control)
